# Source: PubChem
# Shown are actives, neighbours in structure and some others; about 1.8% of the full set was active somewhere.
# p53ts 32C tox = qHTS Screen for Compounds that Selectively Target Cancer Cells with p53 Mutations: Cytotoxicity of p53ts Cells at the Permissive Temperature; Potency, µM (series often up to 46.1 µM), for inactives: top-dose activity change, negative = cytotoxicity, most hits filed as cytotoxic; 0.93% of 130,000 active; H1299-p53A138V at 32C, ATP luminescence viability, 24 h;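 note: 0% = DMSO and -100% = full killing by reference compound; nearly all actives have a fitted effect of over 55% in size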
#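 Cells: H1299 p53ts (A138V), 600/well, pre-incubated 16–30 h at 37C. Cpd up to 46 uM, 24 h, 32C. Readout: ATPlite luminescence, 20 min RT. Normalization: DMSO vs tamoxifen 100 uM. AC50 by Hill equation.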
# IkB sig inh = IkB Signaling. ABC-DLBCL IkBa-CBG/CBR dual luciferase ratio, 4 h; response scale: scaled: untreated 0%, proteasome inhibitor 100%. Potency, µM (highest dose often 57.1 µM), for the others: at the highest dose IkBa stabilization activation. 0.04% of 110,000 active; active = well fitted curve in the direction sought with a large enough effect in the signal ratio, not every such curve was filed as active; inconclusive = small, poorly fitted or top-dose-only effect, or a change in a side signal; the % refers to the signal ratio;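 note: the direction sought is a rising ratio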
#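 Curves were fitted separately to fusion (green), unfused (red) and ratio luminescence, then classed by r2, magnitude and activity. Cells: OCI-Ly3, 4 h compound plus doxycycline at 37C; 10 uM MG-132 defined full response.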
# Peg3 imprint = qHTS Assay for Compounds that Induce Erasure of Genomic Imprints; mouse ES Peg3-LacZ reporter, beta-gal luminescence, 40 h; Potency, µM (highest dose often 60.7 µM), inactives show top-dose activity change, positive = activation, hits mostly activators; 0.02% of 110,000 active; AID 1948, 2009
#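 Imprint erasure is scored as LacZ activity from the silenced maternal Peg3 allele in feeder-free female ES cells cultured 40 h with LIF. Luminescence is normalized to in-plate negative controls and fitted to the Hill equation.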
# p53ts 39C kill = qHTS Screen for Compounds that Selectively Target Cancer Cells with p53 Mutations: Cytotoxicity of p53ts Cells at the Nonpermissive Temperature. Potency, µM (highest dose often 46.1 µM), for inactives: at the highest dose activity change, negative = cell killing, hits mostly cytotoxic. H1299-p53A138V viability at 39C, ATP luminescence, 24 h. 1.5% of 130,000 active; note: % is set by controls: 0 for no effect and ±100 for the full control effect; nearly all actives have a fitted effect of over 55% in size
# Active calls of the source: *; ? = inconclusive; · = not tested or not shown; [ ] = remark or other dose. Unless noted, calls come from the whole dose curve; as a rule, active = well fitted curve in the direction sought with a large enough effect; inconclusive = small, poorly fitted or top-dose-only effect, or another doubt; inactive = no such curve, though single readings can be large; an effect the other way counts as inactive or inconclusive. Potency is the fitted concentration of half-maximal effect.
SMILES,p53ts 32C tox,IkB sig inh,Peg3 imprint,p53ts 39C kill
COc1cccc(-c2cc(NCc3cccs3)ncn2)c1,25µM*,-1%[11.4 µM],-47%,?
NNc1nncc2ccccc12,7.9µM*,4%[25.6 µM],-14%,10µM*
CCOc1ccc(/C=C/c2nc3ccccc3n2S(=O)(=O)c2cccc(Cl)c2)cc1,13µM*,?,23%[10.9 µM],10µM*
C[C@@H]1C[C@@H]2[C@H]3CCC4=CC(=O)C=C[C@]4(C)[C@]3(Cl)[C@@H](O)C[C@@]2(C)[C@@]1(O)C(=O)CO,-4%,?,·,-7%
COc1ccc(-c2cc(C(=O)NCCc3ccccc3)c3c(-c4ccccc4)[nH]nc3n2)cc1OC,?,8%,-3%[10.9 µM],13µM*
CCc1ccccc1N(CC)C(=O)c1c(C)oc2ncnc(N3CCOCC3)c12,0%,?,17%[10.9 µM],6%
Cc1ccc2nc(-c3ccc(N4CCOCC4)cc3)c(Nc3ccccc3C)n2c1,13µM*,?,-12%[10.9 µM],?
CCN1CCCC1CNC(=O)c1ccc(Cc2nc3ccccc3[nH]2)cc1 (stereo not drawn),6%,·,·,-4%
Cc1ccc(S(=O)(=O)c2c(C)nn(C(C)(C)C)c2OC(=O)c2cccs2)cc1,?,3%,-30%,16µM*
O=C(Nc1ccc2c(c1)nc1n2CCOC1)c1ccccc1,13µM*,?,-52%,16µM*
COC(=O)CN1C(=O)C(O)(c2c(C)[nH]c3ccccc23)c2ccccc21 (stereo not drawn),5%,0%,8%[10.9 µM],21%
Cc1ccn2c(Nc3ccccc3C)c(-c3ccc(N4CCOCC4)cc3)nc2c1,3%,7%,-11%[10.9 µM],-10%
Cc1ccc(NC2=CC(=O)C(=O)c3ccccc32)cc1,?,·,·,3.2µM*
CCOc1ccc(-c2cc(CCCC(=O)Nc3cc(OC)ccc3OC)no2)cc1,3%,?,-8%,-6%
CCN(c1ccc(C)cc1)S(=O)(=O)c1nnc(NC(=O)c2cccs2)s1,-4%,?,5%[10.9 µM],-6%
Cc1c(C(=O)NCC2CCCO2)oc2ccc3c(c12)C(=O)CC(C)(C)O3 (stereo not drawn),13µM*,·,·,?
Cc1ccc(-n2ncc(C(=O)N3CCN(Cc4ccccc4)CC3)c2C2CCN(C(=O)OC(C)(C)C)CC2)c(C)c1,4%,?,-4%[10.9 µM],14%
CCCNC(=O)C1CCN(Cc2cc3ccccc3n2Cc2ccccc2)CC1,3%,?,-11%[10.9 µM],-11%
CC(=NCc1ccco1)c1c(C)[nH]n(-c2nc3ccccc3s2)c1=O,?,?,-93%,7.9µM*
Cc1ccc(S(=O)(=O)c2c(C)nn(C(C)(C)C)c2OC(=O)c2ccco2)cc1,?,?,-19%,25µM*
COc1ccc(Cl)cc1NC(=O)N1CCN(S(=O)(=O)c2ccc3c(ccn3C)c2)CC1,-1%,5%,0%[10.9 µM],7%
Cc1ccc(CNS(=O)(=O)c2ccc3[nH]c4c(c3c2)CCCCC4)cc1,-2%,?,-5%[10.9 µM],20µM*
CN(C)c1ccc(-c2cc(N(C)Cc3ccco3)ncn2)cc1,13µM*,-2%[11.4 µM],-39%,13µM*
C=C1c2ccccc2O[C@H](C(=O)OCC)[C@@H]1CCC(C)C (tested in a mixture with another compound),·,·,-15%,·
COc1ccc(-c2cc(=O)c3ccccc3[nH]2)cc1,·,·,-33%[97.3 µM],·
SMILES,p53ts 32C tox,IkB sig inh,Peg3 imprint,p53ts 39C kill
COc1cc(-c2nc3ccc(C)cn3c2Nc2ccc(Cl)cc2)ccc1O,-14%,?,5%[10.9 µM],16µM*
Cc1ccccc1CNC(=O)C1CCCN(c2nnc(-n3c(C)ccc3C)s2)C1 (stereo not drawn),2%,6%,-11%[10.9 µM],-8%
CCOc1ccc(NC(=O)c2ccccc2OC)cc1,13µM*,-1%,-40%,4µM*
CCOc1ccc2nc(NC(=O)COC)sc2c1,?,8%,-68%,?
CCCCCCCN(C(=O)CCl)c1ccccc1C,?,·,·,25µM*
COc1cc2ccccc2cc1C(=O)Nc1ccc2oc(-c3ccc(Cl)cc3)nc2c1,-14%,0%,21%[10.9 µM],7.9µM*
COc1ccc(CC(=O)Nc2cccc(C(=O)O)c2C)cc1,3%,1%,-19%,5%
